Experimental data reported in ChEMBL document CHEMBL3988442, “University of Dundee, Small-Polar-MMV Screening Library” (2021).
For some of these results: Measured potencies and affinities stand elsewhere.

Key:
Parameters in all cases: scale not given: direction of the effect not stated beside the values
[1] = biological target: Protein translocase subunit SecA (Escherichia coli (strain K12)) (UniProt P10408); experiment: Assay to Identify E. coli SecA ATPase Inhibitors; type: functional; details: 30 µM
[2] = biological target: T1, Ubiquitin-activating enzyme e1, putative (Leishmania donovani (strain BPK282A1)) (UniProt E9BSI1); experiment: Leishmania donovani Ubiquitin Activating Enzyme (LdE1); type: functional; details: 30 µM
T1 sequence (whole entry): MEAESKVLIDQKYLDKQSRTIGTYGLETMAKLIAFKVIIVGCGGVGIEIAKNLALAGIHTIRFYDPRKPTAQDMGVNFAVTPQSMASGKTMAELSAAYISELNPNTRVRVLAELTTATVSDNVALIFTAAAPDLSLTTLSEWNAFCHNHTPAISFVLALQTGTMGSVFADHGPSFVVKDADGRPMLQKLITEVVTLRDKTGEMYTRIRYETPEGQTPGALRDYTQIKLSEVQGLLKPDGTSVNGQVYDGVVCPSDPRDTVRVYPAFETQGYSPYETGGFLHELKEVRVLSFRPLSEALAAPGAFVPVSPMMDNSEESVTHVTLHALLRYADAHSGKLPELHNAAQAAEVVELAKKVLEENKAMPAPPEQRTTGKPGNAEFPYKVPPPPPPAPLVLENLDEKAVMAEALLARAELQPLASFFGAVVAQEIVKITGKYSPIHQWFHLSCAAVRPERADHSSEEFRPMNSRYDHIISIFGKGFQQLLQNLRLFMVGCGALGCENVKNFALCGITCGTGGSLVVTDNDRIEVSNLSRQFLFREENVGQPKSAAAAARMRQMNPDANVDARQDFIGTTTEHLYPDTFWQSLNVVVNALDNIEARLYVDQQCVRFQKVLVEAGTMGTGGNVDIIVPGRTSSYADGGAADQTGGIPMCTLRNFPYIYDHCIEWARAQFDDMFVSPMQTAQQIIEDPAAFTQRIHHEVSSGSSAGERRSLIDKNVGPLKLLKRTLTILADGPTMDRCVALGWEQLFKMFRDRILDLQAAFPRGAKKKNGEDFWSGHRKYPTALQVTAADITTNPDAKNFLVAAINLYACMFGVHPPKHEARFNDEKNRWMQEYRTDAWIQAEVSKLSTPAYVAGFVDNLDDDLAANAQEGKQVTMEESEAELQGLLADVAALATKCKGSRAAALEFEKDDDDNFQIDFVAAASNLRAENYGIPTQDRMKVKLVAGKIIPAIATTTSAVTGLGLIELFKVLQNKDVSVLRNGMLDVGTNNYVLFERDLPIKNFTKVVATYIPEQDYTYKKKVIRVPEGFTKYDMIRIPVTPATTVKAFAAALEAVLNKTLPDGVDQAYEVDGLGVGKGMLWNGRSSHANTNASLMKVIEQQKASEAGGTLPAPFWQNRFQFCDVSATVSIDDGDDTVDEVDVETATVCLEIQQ

[3] = biological target: AMP-activated protein kinase, AMPK (Homo sapiens) (UniProt P54646+O43741+P54619+Q9UGJ0+Q9Y478+Q13131+Q9UGI9); experiment: AMP-dependent Kinase enzyme assay. An in vitro enzyme assay that detects ADP turnover that is directly proportional to AMPK activity. This uses naive AMPK that is activated during the assay with MK-8722; type: functional; details: 30 µM
[4] = biological target: Sialic acid-binding Ig-like lectin 9 (Homo sapiens) (UniProt Q9Y336); experiment: Hs-Siglec9 ALPHAscreen SOP 20170721; details: 10 µM
Trypanosoma cruzi = experiment: Trypanosoma cruzi phosphomannomutase and mannose-1-phosphate guanylyltransferase assay; type: functional; details: 10 µM
[5] = biological target: T2, Arginase-2, mitochondrial (Homo sapiens) (UniProt P78540); experiment: in vitro enzyme assay to detect the production of urea directly proportional to the activity of Arginase II; type: functional; details: 33.3 µM; note: in the data most compounds retested in dose-response had high values
T2 sequence (whole entry): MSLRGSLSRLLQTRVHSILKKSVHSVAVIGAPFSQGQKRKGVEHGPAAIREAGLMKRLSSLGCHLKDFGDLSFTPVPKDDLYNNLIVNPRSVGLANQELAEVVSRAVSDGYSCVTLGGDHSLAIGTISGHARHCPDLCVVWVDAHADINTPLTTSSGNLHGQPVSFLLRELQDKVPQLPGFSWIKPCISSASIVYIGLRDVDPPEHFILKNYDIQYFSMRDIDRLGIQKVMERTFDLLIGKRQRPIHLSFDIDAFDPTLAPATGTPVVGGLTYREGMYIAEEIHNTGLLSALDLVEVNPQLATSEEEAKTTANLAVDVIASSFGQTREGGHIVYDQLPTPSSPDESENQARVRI

[6] = biological target: T3, Proteasome subunit beta (Trypanosoma cruzi) (UniProt O96673); experiment: Trypanosoma cruzi proteasome chymotrypsin-like activity (TcProtChymo) assay.; note: in the data most compounds retested in dose-response had high values; type: functional; details: 9.37 µM
T3 sequence (whole entry): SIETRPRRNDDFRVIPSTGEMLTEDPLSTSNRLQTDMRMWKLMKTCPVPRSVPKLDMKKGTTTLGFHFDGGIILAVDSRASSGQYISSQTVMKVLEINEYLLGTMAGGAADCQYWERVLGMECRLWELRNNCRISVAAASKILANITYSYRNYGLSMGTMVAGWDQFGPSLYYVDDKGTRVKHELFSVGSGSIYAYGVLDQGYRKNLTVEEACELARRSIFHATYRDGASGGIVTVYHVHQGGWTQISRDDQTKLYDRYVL

Homo sapiens = organism: Homo sapiens; experiment: To identify inhibition of the IFN signalling (Jak-Stat) pathway via expression of an eGFP reporter gene under the control of an IFN-stimulated response element (ISRE) containing MxA promoter.; type: functional; details: 30 µM
[7] = biological target: T4, Tyrosyl-tRNA synthetase, putative (Trypanosoma cruzi (strain CL Brener)) (UniProt Q4DSP6); experiment: Trypanosoma cruzi tyrosyl tRNA synthetase (TcYRS) _High Tyrosine SOP; type: functional; details: 30 µM; note: in the data most compounds retested in dose-response had high values
T4 sequence (whole entry): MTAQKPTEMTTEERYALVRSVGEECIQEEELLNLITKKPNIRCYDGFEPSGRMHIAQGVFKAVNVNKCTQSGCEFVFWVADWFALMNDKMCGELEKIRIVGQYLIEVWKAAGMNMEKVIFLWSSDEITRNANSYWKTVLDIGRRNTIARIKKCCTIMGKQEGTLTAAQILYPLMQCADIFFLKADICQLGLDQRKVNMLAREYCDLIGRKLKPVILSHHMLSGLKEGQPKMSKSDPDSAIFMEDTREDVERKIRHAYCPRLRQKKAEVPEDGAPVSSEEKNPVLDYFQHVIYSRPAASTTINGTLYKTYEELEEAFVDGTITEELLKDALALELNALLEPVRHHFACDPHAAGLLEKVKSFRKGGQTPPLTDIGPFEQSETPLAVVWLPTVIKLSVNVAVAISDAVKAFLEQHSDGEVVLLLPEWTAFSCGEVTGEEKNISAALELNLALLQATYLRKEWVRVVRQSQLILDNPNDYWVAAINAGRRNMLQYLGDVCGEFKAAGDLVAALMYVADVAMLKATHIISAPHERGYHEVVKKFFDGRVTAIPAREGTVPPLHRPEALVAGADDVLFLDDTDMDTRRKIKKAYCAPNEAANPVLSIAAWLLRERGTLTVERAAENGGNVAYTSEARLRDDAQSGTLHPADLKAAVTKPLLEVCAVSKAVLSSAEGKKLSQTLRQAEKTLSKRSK

[8] = biological target: T4, Tyrosyl-tRNA synthetase, putative (Trypanosoma cruzi (strain CL Brener)); experiment: Trypanosoma cruzi tyrosyl tRNA synthetase (TcYRS) SOP; type: functional; details: 30 µM
[9] = biological target: Chromo domain-containing protein 1 (Saccharomyces cerevisiae (strain ATCC 204508 / S288c) (Baker's yeast)) (UniProt P32657); experiment: ScCHD-1 Enzyme Inhibition Assay; type: functional; details: 30 µM; note: in the data most compounds retested in dose-response had high values
Sequence of Chromo domain-containing protein 1 (Saccharomyces cerevisiae (strain ATCC 204508 / S288c) (Baker's yeast)) (P32657 whole entry, the tested form may be a part): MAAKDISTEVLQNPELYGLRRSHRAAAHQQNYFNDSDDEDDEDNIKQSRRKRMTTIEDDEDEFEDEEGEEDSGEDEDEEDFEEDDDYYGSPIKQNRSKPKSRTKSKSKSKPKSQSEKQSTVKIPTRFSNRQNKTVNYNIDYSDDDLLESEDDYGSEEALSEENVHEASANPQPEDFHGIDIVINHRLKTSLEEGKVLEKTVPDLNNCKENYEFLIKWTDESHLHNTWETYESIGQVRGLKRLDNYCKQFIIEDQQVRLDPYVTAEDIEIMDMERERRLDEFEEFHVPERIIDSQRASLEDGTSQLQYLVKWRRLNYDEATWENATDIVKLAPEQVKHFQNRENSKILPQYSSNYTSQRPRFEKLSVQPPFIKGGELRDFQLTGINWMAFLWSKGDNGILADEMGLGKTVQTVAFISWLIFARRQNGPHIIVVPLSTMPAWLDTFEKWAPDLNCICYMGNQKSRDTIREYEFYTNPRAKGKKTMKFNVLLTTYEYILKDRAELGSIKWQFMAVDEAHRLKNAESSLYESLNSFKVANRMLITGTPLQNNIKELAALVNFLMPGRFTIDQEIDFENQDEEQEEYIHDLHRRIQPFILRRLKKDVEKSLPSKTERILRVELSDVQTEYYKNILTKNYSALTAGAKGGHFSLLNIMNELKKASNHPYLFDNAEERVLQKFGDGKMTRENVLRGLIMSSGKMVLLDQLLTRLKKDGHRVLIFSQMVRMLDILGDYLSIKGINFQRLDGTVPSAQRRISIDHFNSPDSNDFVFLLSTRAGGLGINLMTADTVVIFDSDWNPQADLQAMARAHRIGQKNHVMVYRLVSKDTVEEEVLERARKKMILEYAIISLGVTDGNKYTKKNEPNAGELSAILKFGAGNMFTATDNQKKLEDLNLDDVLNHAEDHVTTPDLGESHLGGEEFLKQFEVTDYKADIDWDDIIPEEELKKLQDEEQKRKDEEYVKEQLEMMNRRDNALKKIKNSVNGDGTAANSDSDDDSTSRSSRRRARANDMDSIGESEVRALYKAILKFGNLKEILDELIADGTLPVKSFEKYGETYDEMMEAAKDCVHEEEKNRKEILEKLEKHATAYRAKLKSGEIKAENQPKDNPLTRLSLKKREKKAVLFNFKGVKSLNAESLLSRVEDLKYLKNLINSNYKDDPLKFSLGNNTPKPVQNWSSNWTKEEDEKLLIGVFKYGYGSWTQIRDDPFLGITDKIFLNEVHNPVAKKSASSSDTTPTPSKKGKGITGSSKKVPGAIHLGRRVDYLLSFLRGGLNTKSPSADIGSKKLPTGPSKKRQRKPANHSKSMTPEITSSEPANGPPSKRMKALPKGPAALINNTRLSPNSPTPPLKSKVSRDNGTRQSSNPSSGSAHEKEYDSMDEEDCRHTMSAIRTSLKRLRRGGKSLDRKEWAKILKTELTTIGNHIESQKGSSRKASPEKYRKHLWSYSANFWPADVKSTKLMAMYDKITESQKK

Sequence of Sialic acid-binding Ig-like lectin 9 (Homo sapiens) (Q9Y336 whole entry): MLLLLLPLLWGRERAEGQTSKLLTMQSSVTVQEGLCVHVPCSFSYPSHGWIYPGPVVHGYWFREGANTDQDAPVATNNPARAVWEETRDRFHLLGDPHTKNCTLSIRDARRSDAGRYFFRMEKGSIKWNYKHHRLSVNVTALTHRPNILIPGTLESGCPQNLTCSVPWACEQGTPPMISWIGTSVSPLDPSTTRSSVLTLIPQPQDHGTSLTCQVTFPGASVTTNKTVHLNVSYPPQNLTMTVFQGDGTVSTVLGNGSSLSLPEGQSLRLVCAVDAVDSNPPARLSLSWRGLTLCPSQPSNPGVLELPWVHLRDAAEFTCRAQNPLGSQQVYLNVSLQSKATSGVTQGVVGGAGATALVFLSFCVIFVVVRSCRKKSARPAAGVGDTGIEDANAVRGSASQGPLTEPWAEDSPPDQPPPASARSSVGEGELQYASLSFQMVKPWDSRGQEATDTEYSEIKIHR
Sequence of Protein translocase subunit SecA (Escherichia coli (strain K12)) (P10408 whole entry): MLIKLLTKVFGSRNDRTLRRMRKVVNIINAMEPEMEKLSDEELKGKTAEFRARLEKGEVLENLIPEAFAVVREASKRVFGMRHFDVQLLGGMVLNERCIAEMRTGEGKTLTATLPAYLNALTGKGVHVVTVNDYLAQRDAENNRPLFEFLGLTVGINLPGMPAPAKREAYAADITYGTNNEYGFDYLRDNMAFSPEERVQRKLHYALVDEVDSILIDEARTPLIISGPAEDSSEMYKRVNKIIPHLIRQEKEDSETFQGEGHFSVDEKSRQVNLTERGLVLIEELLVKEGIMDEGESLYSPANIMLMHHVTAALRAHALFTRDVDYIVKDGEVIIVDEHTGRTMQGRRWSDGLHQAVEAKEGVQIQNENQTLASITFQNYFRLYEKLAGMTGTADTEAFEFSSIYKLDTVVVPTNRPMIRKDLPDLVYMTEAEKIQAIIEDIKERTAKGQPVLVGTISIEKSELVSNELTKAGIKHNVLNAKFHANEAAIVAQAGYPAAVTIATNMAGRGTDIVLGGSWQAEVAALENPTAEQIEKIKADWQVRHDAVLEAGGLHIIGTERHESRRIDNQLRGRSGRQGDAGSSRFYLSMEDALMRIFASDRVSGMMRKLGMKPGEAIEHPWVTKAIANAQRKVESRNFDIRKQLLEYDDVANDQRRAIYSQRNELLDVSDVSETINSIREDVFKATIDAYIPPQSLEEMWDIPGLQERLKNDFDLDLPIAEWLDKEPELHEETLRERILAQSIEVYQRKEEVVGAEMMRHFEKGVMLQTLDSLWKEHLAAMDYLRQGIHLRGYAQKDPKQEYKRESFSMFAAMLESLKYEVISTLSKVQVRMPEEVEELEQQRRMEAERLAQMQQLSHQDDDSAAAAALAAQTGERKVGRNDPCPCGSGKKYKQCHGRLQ

CSc1ccsc1C(=O)N1CCN(CC(C)(C)O)CC1
Percent Effect [1]: -4.54% | Percent Effect [2]: 8.86% | Percent Effect [3]: 0.454% | Percent Effect [4]: 1.08% | Percent Effect (Trypanosoma cruzi): 1.13% | Percent Effect [5]: -4.95% | Percent Effect [6]: 4.29% | Percent Effect (Homo sapiens): 3.01% | Percent Effect [7]: 4.17% | Percent Effect [8]: -25.3% | Percent Effect [9]: -14.7%

Cc1cccc(CN2C[C@@H]3CN(C(=O)c4ccsc4)C[C@@H]3C2=O)c1
Percent Effect [1]: -2.06% | Percent Effect [2]: 7.79% | Percent Effect [3]: 5.77% | Percent Effect [4]: 6.12% | Percent Effect (Trypanosoma cruzi): -3.25% | Percent Effect [5]: 0% | Percent Effect [6]: 13% | Percent Effect (Homo sapiens): 18.7% | Percent Effect [7]: 3.23% | Percent Effect [8]: 8.64% | Percent Effect [9]: 0.397%

O=C(c1ccc(Cl)o1)N1CCCC(c2cc(C(F)(F)F)[nH]n2)C1 (stereo unspecified)
Percent Effect [1]: -4.11% | Percent Effect [2]: 7.89% | Percent Effect [3]: 8.92% | Percent Effect [4]: -5.86% | Percent Effect (Trypanosoma cruzi): -4.95% | Percent Effect [5]: -0.719% | Percent Effect [6]: 2.45% | Percent Effect (Homo sapiens): 29.4% | Percent Effect [7]: 3.45% | Percent Effect [8]: 3.7% | Percent Effect [9]: -2.91%

CC(C)c1n[nH]c(C2CN(C(=O)CCn3ccccc3=O)CCO2)n1 (stereo unspecified)
Percent Effect [1]: -3.88% | Percent Effect [2]: 1.27% | Percent Effect [3]: 3.8% | Percent Effect [4]: -2.89% | Percent Effect (Trypanosoma cruzi): -3.18% | Percent Effect [5]: -2.37% | Percent Effect [6]: 2.92% | Percent Effect (Homo sapiens): -3.42% | Percent Effect [7]: 3.12% | Percent Effect [8]: 7.59% | Percent Effect [9]: -5.25%

O=C(NCc1cccnc1)C1=NOC2(CCN(S(=O)(=O)C3CC3)C2)C1 (stereo unspecified)
Percent Effect [1]: -5.43% | Percent Effect [2]: 13.3% | Percent Effect [3]: -3.17% | Percent Effect [4]: -2.3% | Percent Effect (Trypanosoma cruzi): 4.25% | Percent Effect [5]: -41.4% | Percent Effect [6]: 5.81% | Percent Effect (Homo sapiens): -3.44% | Percent Effect [7]: -3.12% | Percent Effect [8]: 2.5% | Percent Effect [9]: -6.85%

CCN(C)c1ncnc2c1CCN(Cc1csc(C)n1)CC2
Percent Effect [1]: -0.747% | Percent Effect [2]: 8.11% | Percent Effect [3]: 4.65% | Percent Effect [4]: 2.61% | Percent Effect (Trypanosoma cruzi): -1.07% | Percent Effect [5]: 4.78% | Percent Effect [6]: 25.1% | Percent Effect (Homo sapiens): -16.4% | Percent Effect [7]: 6.49% | Percent Effect [8]: 15.4% | Percent Effect [9]: -2.96%

O=C(C1=CCCC1)N1CCC[C@]2(C[C@@H](Oc3ncccc3F)CO2)C1
Percent Effect [1]: -0.607% | Percent Effect [2]: -5.48% | Percent Effect [3]: -7.12% | Percent Effect [4]: 6.71% | Percent Effect (Trypanosoma cruzi): 3.77% | Percent Effect [5]: 0.399% | Percent Effect [6]: 23.2% | Percent Effect (Homo sapiens): 23.5% | Percent Effect [7]: 5.21% | Percent Effect [8]: 13.6% | Percent Effect [9]: -3.32%

COCC1c2c(cnn2C)CCN1Cc1ccoc1 (stereo unspecified)
Percent Effect [1]: -4.26% | Percent Effect [2]: -2.7% | Percent Effect [3]: 3.57% | Percent Effect [4]: 2.05% | Percent Effect (Trypanosoma cruzi): -1.95% | Percent Effect [5]: -1.67% | Percent Effect [6]: 0.0845% | Percent Effect (Homo sapiens): -9.84% | Percent Effect [7]: 0.99% | Percent Effect [8]: 3.66% | Percent Effect [9]: 2.42%

O=C(Cc1ccc2c(c1)CCCC2)NCCc1ccccn1
Percent Effect [1]: -2.72% | Percent Effect [2]: -7.89% | Percent Effect [3]: -4.68% | Percent Effect [4]: -1.25% | Percent Effect (Trypanosoma cruzi): 0.0934% | Percent Effect [5]: 1.44% | Percent Effect [6]: 16.2% | Percent Effect (Homo sapiens): 12.1% | Percent Effect [7]: 7.39% | Percent Effect [8]: 23.5% | Percent Effect [9]: -7.01%

O=C(NCC1CCOC1)c1cc(-c2cccc(Cl)c2)on1 (stereo unspecified)
Percent Effect [1]: -3.92% | Percent Effect [2]: 18.2% | Percent Effect [3]: 1.45% | Percent Effect [4]: 3.45% | Percent Effect (Trypanosoma cruzi): 0% | Percent Effect [5]: 4.27% | Percent Effect [6]: 16.7% | Percent Effect (Homo sapiens): 14.6% | Percent Effect [7]: 5.83% | Percent Effect [8]: 14.6% | Percent Effect [9]: -5.69%

O=C(Cc1ccccn1)N1CCN(C(=O)c2cccc3[nH]ncc23)CC1
Percent Effect [1]: -1.44% | Percent Effect [2]: 3.8% | Percent Effect [3]: 15.9% | Percent Effect [4]: -3.99% | Percent Effect (Trypanosoma cruzi): -0.103% | Percent Effect [5]: 2.8% | Percent Effect [6]: 5.15% | Percent Effect (Homo sapiens): 4.63% | Percent Effect [7]: 5.21% | Percent Effect [8]: 5.06% | Percent Effect [9]: -0.724%
